This note sets out measurements from PubChem BioAssay (NCATS).

Records with an inconclusive call do not appear. Unmarked numbers belong to inactive results. Calls of active or inactive are those of the source. Calls come from the whole dose curve; as a rule, active = well fitted inhibition curve with a large enough effect; inconclusive = small, poorly fitted or top-dose-only effect; inactive = no such curve, though single readings can be large or run the other way.
% is set by controls: 0 for no effect and ±100 for the full control effect; potency is the fitted concentration of half-maximal effect.
Note: nearly all actives have a fitted effect of over 60% in size.

The first assay deals with Cytochrome P450 2D6 (Homo sapiens) (UniProt P10635). In words: qHTS Assay for Inhibitors and Substrates of Cytochrome P450 2D6 (AID 891).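 For activity change, negative = inhibition: luciferin methyl ether substrate demethylated by CYP2D6 with NADPH regeneration.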 Conditions: recombinant CYP2D6, luciferin-ME EGE luminescence; series mostly up to 11.4 µM; activity change, negative = inhibition: at the top concentration. The method in brief: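 Luminescent read-out of luciferin formed by 5 nM human CYP2D6 demethylating 30 uM Luciferin-ME EGE (Km level) over 60 min at room temperature after NADPH regeneration addition. Data normalized to full inhibition by 1.43 uM quinidine.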
Sequence of Cytochrome P450 2D6 (Homo sapiens) (P10635 whole entry, looked up): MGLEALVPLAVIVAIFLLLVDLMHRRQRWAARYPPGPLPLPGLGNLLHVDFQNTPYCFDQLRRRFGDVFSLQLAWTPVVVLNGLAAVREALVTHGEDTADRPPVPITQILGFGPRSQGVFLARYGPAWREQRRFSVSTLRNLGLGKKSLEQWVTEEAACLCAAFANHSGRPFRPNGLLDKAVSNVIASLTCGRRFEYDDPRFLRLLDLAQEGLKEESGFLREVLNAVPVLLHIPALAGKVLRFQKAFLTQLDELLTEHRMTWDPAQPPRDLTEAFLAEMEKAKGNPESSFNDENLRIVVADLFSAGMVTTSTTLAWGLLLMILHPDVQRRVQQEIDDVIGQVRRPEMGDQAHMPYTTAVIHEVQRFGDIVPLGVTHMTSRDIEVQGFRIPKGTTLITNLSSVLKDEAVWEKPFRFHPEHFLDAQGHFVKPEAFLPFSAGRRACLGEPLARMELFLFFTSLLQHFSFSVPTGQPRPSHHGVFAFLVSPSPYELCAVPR
A general note: qHTS replaces the single test concentration by a dilution series.
With `CC1CCC2C(=O)N3C(CCC(C)[C@H]3c3ccccc3Br)C(=O)N2C1c1ccccc1Br` (stereo partly drawn), the Potency is 3160 nM (active). Same read-out and setting: to `CC(=O)OC[C@H]1O[C@@H](O/N=C(\C)CCC(=O)OC[C@@H]2O[C@H](C#Cc3ccccc3)C=C[C@@H]2Oc2ccc(C)cc2)[C@H](OC(C)=O)[C@@H](OC(C)=O)[C@H]1OC(C)=O` belongs 3980 nM (active); to `CC(=O)OC[C@@H]1O[C@H](C/C=N\O[C@@H](C)CN2CCCc3nc(C)c(C)cc32)C=C[C@@H]1OC(C)=O`, 3160 nM (active); to `CC(=O)OCC1OC(C#Cc2ccc(C)cc2C)C=CC1OC(C)=O` (stereo not drawn), 3980 nM (active).

On to `CC1CCC2C(=O)OC(CO)CN2C1c1ccc(Br)cc1` (stereo not drawn), for which the “activity change, negative = inhibition” value is 1.85%.

With `COC(=O)NC(/C(C(=O)OC)=C(\C)NCc1ccccc1)c1ccc2ccccc2c1` (stereo not drawn), the Potency is 2000 nM (active). For `CC1CCC2C(=O)N3C(CCC(C)[C@H]3c3cccc(N4CCCC4=O)c3)C(=O)N2C1c1cccc(N2CCCC2=O)c1` (stereo partly drawn), the “activity change, negative = inhibition” value was -0.327%. Turning to `COc1ccc(OC)c(-c2ccccc2/C=N/NS(=O)(=O)c2ccc(C)cc2)c1`, the “activity change, negative = inhibition” value was -3.85%. Same read-out and setting: to `COc1ccc(OC2C=CC(C#Cc3ccc(C(C)(C)C)cc3)OC2CO)cc1` (stereo not drawn) belongs 0.0339%. As to `COc1ccc(OC2C(O)COC2/C=C/c2ccccc2)cc1` (stereo not drawn), the Potency entry is “inactive”. For `COC(=O)C(/C=C/C(C)Cc1cc(Br)cc(OCc2ccccc2)c1OC)OCc1ccccc1` (stereo not drawn), the “activity change, negative = inhibition” value is -12.8%. With `C[C@@H](c1ccccc1)N1C(=O)[C@H]2[C@H]3[C@H](O)[C@H](O)C/C(=N/OCc4ccccc4)[C@@H]3CC[C@@H]2C1=O`, the “activity change, negative = inhibition” value is 16.9%.

For `CCN1C(=O)[C@H]2[C@H]3[C@H](O)[C@H](O)C/C(=N/OC[C@@H](C)[C@H](OCc4ccccc4)C(C)C)[C@@H]3CC[C@@H]2C1=O`, the “activity change, negative = inhibition” value is 22.9%. Regarding `CC(=O)OC[C@@H]1O[C@@H](O/N=C2/C[C@@H](O)[C@@H](O)[C@@H]3[C@@H]4C(=O)N(Cc5ccc6c(c5)OCO6)C(=O)[C@H]4CC[C@H]23)[C@H](OC(C)=O)[C@H](OC(C)=O)[C@@H]1OC(C)=O`, the Potency is 3160 nM (active). For `C[C@@H]1/C=C\CC(=O)OC[C@H]2O[C@@H](C=C[C@@H]2O)[C@H](C)/C=C\CC(=O)OC1`, the “activity change, negative = inhibition” value was 21.7%. Turning to `O=C(NCCC[N+]1=CC=N[C@H]1c1ccccc1)N1CCCc2nc(-c3ccc(Br)cc3)ccc21`, the Potency is 79.4 nM (active).

The target of the next assay is Cytochrome P450 2C19 (Homo sapiens) (UniProt P33261). As to the kind of experiment: qHTS Assay for Inhibitors and Substrates of Cytochrome P450 2C19 (AID 899). To be noted: recombinant CYP2C19, luciferin-H EGE luminescence; series mostly up to 11.4 µM; activity, negative = inhibition: at the top concentration. The method in brief: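 5nM enzyme + 10uM Luciferin-H EGE (=KM), 50mM KPO4; cpd pin-transferred, 10 min 37C; NADPH regen, 60 min 37C; stopped w/ luciferin detection reagent, 20 min; luminescence. Normalized to 57uM ketoconazole (AC100).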
Sequence of Cytochrome P450 2C19 (Homo sapiens) (P33261 whole entry, looked up): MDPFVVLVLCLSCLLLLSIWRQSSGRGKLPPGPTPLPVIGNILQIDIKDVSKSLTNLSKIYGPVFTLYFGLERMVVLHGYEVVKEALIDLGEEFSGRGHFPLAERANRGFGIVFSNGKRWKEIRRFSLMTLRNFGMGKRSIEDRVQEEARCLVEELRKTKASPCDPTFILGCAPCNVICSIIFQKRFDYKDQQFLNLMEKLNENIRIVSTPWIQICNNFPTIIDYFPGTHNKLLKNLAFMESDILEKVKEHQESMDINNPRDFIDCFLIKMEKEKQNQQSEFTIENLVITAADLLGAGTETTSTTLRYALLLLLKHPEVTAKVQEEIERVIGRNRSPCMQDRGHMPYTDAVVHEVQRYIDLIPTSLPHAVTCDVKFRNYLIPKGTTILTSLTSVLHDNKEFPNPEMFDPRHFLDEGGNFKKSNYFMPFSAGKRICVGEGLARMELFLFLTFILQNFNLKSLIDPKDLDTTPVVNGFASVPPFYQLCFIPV
With `CC1CCC2C(=O)N3C(CCC(C)C3c3ccccc3Br)C(=O)N2C1c1ccc(C#CCN(C)C)cc1` (stereo not drawn), the “activity, negative = inhibition” value was -19.3%.

On to `CCC[C@@H]1C[C@@]1(CCC)C(NC(=O)OCc1ccccc1)c1ccc(-c2ccccc2)cc1` (stereo partly drawn), for which the Potency was 1260 nM (active). In the case of `CC1CCC2C(=O)N3C(CCC(C)[C@H]3c3ccccc3Br)C(=O)N2C1c1ccccc1Br` (stereo partly drawn), the “activity, negative = inhibition” value is -36.7%.

On to `CC1CCC2C(=O)OC(CO)CN2C1c1ccc(Br)cc1` (stereo not drawn), for which the Potency was 158 nM (active). As to `COc1ccc(OC)c(-c2ccccc2/C=N/NS(=O)(=O)c2ccc(C)cc2)c1`, the Potency was 100 nM (active). The same measure, in the same setting: to `COc1ccc(OC2C(O)COC2/C=C/c2ccccc2)cc1` (stereo not drawn) belongs 2000 nM (active).

For the molecule `COC(=O)C(/C=C/C(C)Cc1cc(Br)cc(OCc2ccccc2)c1OC)OCc1ccccc1` (stereo not drawn), the “activity, negative = inhibition” value was -13.4%.
